These results are taken from PubChem BioAssay AID456 (Sanford-Burnham Center for Chemical Genomics, 2006).

The campaign covered roughly 10,000 compounds. About 25 (0.2%) were called active. The list comes from a sample in which actives are over-represented; it also holds similar structures and randomly drawn compounds. Measured potencies and affinities stand elsewhere. Values without a mark were called inactive.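 The calls were made as follows: active = top tenth filtered wells with inhibition above zero that passed visual or statistical confirmation; inactive = the rest, including hits rejected on review.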

This assay in a line: suppression of endothelial VCAM-1 upregulation – imaging, high-content imaging, pooled HUVEC, TNFa stimulus (AID 456).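 As to inhibition: VCAM-1 immunofluorescence minus red nonspecific channel after plate median normalization.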 The following applies: HUVEC TNFa-induced VCAM-1 surface expression, immunofluorescence imaging;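 compounds screened at 5 µM final in the well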.
In the case of `CCn1c(-c2cc(Br)ccc2O)n[nH]c1=S`, the inhibition entry was “inactive”.
The result for `COc1ccc2oc(C)c(C(=O)Cn3ccnc3)c2c1` reads “inactive”.
Regarding `c1cc(C(c2nnnn2C2CCCC2)N2CCOCC2)ccn1` (stereo not given), the inhibition result is “inactive”.
For the compound `COc1ccc(Cn2c(N)c(C#N)c3nc4ccccc4nc32)cc1OC`, the inhibition entry is “inactive”.
For `Cc1ccc(Nc2nc(N)nc(CN3CCN(Cc4ccc5c(c4)OCO5)CC3)n2)cc1`, the inhibition entry is “inactive”.
For `O=C(CSc1nnc(-c2ccccc2)o1)N1CCN(c2ccccc2)CC1` the value was “inactive”; for `O=C(NCCN1CCOCC1)c1csc2c1CCCC2`, “inactive”.
On to `N#CCCN(Cc1cccnc1)C(=O)Nc1ccc(Cl)c(Cl)c1`, for which the inhibition result is “inactive”.
For `COc1ccc(CCNC(=O)C2CCN(Cc3nc(-c4cccc(Cl)c4)oc3C)CC2)cc1OC` the value was 76.3%; for `CC1(C)C(c2ccccc2)=NC(c2ccccc2)N1O` (stereo not given), “inactive”.
For `COc1ccccc1N1CC(C(=O)Nc2cccc(C(=O)O)c2)CC1=O` (stereo not given) the value was “inactive”; for `Cc1cc(C)nc(SC2=CS(=O)(=O)c3ccccc32)n1`, 99.6%.
The result for `CN(C)CCCN1c2ccccc2Sc2ccc(C(F)(F)F)cc21` reads “inactive”.
On to `C[C@]12CC[C@H]3[C@@H](CCC4=CC(=O)CC[C@@]43C)[C@@H]1CC[C@@H]2C(=O)CO`, for which the inhibition is 72.2%.
As to `CCOc1ccc2cc(C#N)c(SCC(=O)N3CCCC3)nc2c1`, the inhibition entry is “inactive”.
For `Cc1ccc(-c2cc(C(F)F)n3ncc(C(=O)N4CCN(c5ccccn5)CC4)c3n2)cc1` the value was 80.5% (active); for `O=C(CN(Cc1ccc(F)cc1)C(=O)Cn1nnc2ccccc21)NCC1CCCO1` (stereo not given), “inactive”; for `CNCCCN1c2ccccc2CCc2ccccc21`, “inactive”.
Consider `COc1ccc2cc(CN(CCO)C(=O)c3ccccc3F)c(=O)[nH]c2c1`, for which the inhibition entry was “inactive”.
For `CCOc1ccc(-n2cc(C(=O)Nc3cccc(C)n3)c3cc(OC)c(OC)cc3c2=O)cc1` the value was “inactive”; for `O=S(=O)(Nc1ccccn1)c1ccc(Oc2ccccc2)cc1`, “inactive”; for `c1ccc(Cn2ncc3c2ncn2c(-c4ccncc4)nnc32)cc1`, “inactive”.
For the compound `CCOC(=O)c1c(NC(=O)CSc2nnc(-c3cccnc3)o2)sc(C)c1C`, the inhibition result is “inactive”.
The result for `COC(=O)c1ccccc1NC(=O)CSc1nc2c(c(=O)n(C)c(=O)n2C)n1C` reads “inactive”.
In the case of `O=C(CN(c1ccccc1)S(=O)(=O)c1ccccc1)N1CCN(Cc2ccc3c(c2)OCO3)CC1`, the inhibition result was “inactive”.
In the case of `CCS(=O)(=O)c1nc2ccccc2n1Cc1ccccc1Cl`, the inhibition entry was “inactive”.
For `CC1CCc2nn(CC(=O)NCc3ccc4c(c3)OCO4)cc2C1` (stereo not given) the value was “inactive”; for `O=S1(=O)C=C(Sc2nnc(-c3ccccc3)o2)c2ccccc21`, “inactive”.
The result for `Cc1ccc2c(c1)NC(=O)C(CC(=O)NC1CCCCC1C)O2` (stereo not given) reads “inactive”; that for `CN(C)c1ccc(NC(=O)CSCc2nc3c(nnn3Cc3ccc(F)cc3)c(=O)[nH]2)cc1`, “inactive”; that for `Cc1n[nH]c(C)c1S(=O)(=O)N1CCCCCC1`, “inactive”.
The result for `Cc1occc1C(=O)N1CCN(Cc2ccccc2)CC1` reads “inactive”; that for `CCSc1oc(-c2cccs2)nc1S(=O)(=O)c1ccccc1`, “inactive”; that for `Cc1ccc(Cc2c(C)nc3c(C(=O)O)cnn3c2C)cc1`, “inactive”.
Turning to `Cc1ccc(CCSCC(=O)O)cn1`, the inhibition entry is “inactive”.
As to `O=C(Nc1ccc(N2CCOCC2)c(F)c1)c1ccncc1`, the inhibition entry was “inactive”.
For `CN(C)S(=O)(=O)c1ccc(C(=O)Nc2ccccc2C(=O)O)cc1` the value was “inactive”; for `O=C(COC(=O)c1ccc(S(=O)(=O)Nc2ccccc2)cc1)NCCN1C(=O)CSC1=O`, “inactive”; for `COCc1nnc(NC(=O)CCCOc2ccccc2)s1`, “inactive”.
As for `COC(=O)c1cc(=O)n(Cc2ccc3c(c2)OCO3)c(=Nc2ccccc2)s1`, the inhibition is 96.4%.
As to `CC(=O)OCC(=O)[C@H]1CC[C@H]2[C@@H]3CCC4=CC(=O)CC[C@]4(C)[C@H]3CC[C@]12C`, the inhibition is 78.2% (active).
In the case of `CCC(C)(C)n1nnnc1C(c1ccc(OC)c(OC)c1)N1CCN(c2ccccc2)CC1` (stereo not given), the inhibition result is “inactive”.
For `CCOc1ccc2ccccc2c1C(=O)N1CCN(c2ccccc2)CC1`, the inhibition result is “inactive”.
The result for `Cc1cn2c(-c3ccncc3)nnc2s1` reads “inactive”; that for `COc1ccc(C)cc1-n1c(N)c(C#N)c(C#N)c1-c1ccc(OC)c(OC)c1OC`, 77% (active); that for `Cn1ccnc1SCC(=O)Nc1ccc2ccccc2c1`, “inactive”.
In the case of `Cc1ccccc1-c1nc(CN2CCC(C(=O)N3CCC(C(N)=O)CC3)CC2)c(C)o1`, the inhibition result was “inactive”.
The result for `CCOC(=O)CN1CC23C=CC(O2)C(C(=O)Nc2ccc(OCC)cc2)C3C1=O` (stereo not given) reads “inactive”; that for `Cc1cccc(N2CCN(C(=O)CCn3c(=S)[nH]c4cc5c(cc4c3=O)OCO5)CC2C)c1` (stereo not given), “inactive”; that for `O=C(c1nn2cccnc2c1Cl)N1CCN(c2ccccc2)CC1`, “inactive”.
The result for `COc1ccccc1-c1noc(-c2ccco2)n1` reads “inactive”.
As for `CCOc1ccc(N(CC(=O)NC2CCCC2)S(=O)(=O)c2c(C)[nH]c(=O)[nH]c2=O)cc1`, the inhibition entry was “inactive”.
For `CCOC(=O)N1CCC(N2C(=O)c3ccccc3C2Nc2cc(Cl)c(OC)cc2OC)CC1` (stereo not given), the inhibition is 72.7% (active).
The result for `COC(=O)CCN(C(=O)c1ccc2c(c1)OCO2)c1ccccn1` reads “inactive”.
On to `O=C(CC1Oc2ccccc2NC1=O)NCCCN1CCOCC1` (stereo not given), for which the inhibition entry was “inactive”.
The result for `COc1ccccc1N1CCN(C(=O)CSc2nc3ncnc(N)c3[nH]2)CC1` reads “inactive”; that for `CN(C)S(=O)(=O)c1ccc(Oc2ccc(S(=O)(=O)N(C)C)cc2)cc1`, “inactive”.
In the case of `COc1ccc(S(=O)(=O)Cc2ccc(C(=O)N3CCN(Cc4ccccc4)CC3)o2)cc1`, the inhibition entry is “inactive”.
The result for `COc1ccc(-c2nn3c(-c4ccncc4)nnc3s2)cc1OC` reads “inactive”; that for `C=CCSC1=C(C#N)C(c2ccccc2OCC)CC(=O)N1` (stereo not given), “inactive”; that for `CCOC(=O)c1cc2c(=O)n3ccccc3nc2n(CC(C)C)c1=NC(=O)c1ccco1`, “inactive”.
`COc1ccc2cc(C(c3nnnn3C(C)(C)C)N3CCc4ccccc4C3)c(=O)[nH]c2c1` (stereo not given): the inhibition entry was “inactive”.
With `Cc1cc(-c2ccccc2)c(C#N)c(N)n1`, the inhibition entry is “inactive”.
For the compound `COC(=O)C1=C(C)n2nnnc2NC1c1ccc(Cl)cc1` (stereo not given), the inhibition result was “inactive”.
For `COCCn1c(COc2ccc(Cl)cc2)nnc1SCC(N)=O` the value was “inactive”; for `CCCC(=O)O[C@]1(C(=O)CCl)[C@@H](C)C[C@H]2[C@@H]3CCC4=CC(=O)C=C[C@]4(C)[C@@]3(F)C(=O)C[C@@]21C`, “inactive”; for `CC1(C(=O)NC2CCCCC2)CCC(=O)N1Cc1cccs1` (stereo not given), “inactive”.
For `Cc1cccn2c(=O)c3cc(C#N)c(=NC(=O)c4ccncc4)n(Cc4ccco4)c3nc12` the value was “inactive”; for `CC1=C(C(=O)OC2CCCCC2)C(c2ccc(C)o2)C2=C(CC(C)(C)CC2=O)N1` (stereo not given), “inactive”; for `c1cc2c(cc1Nc1nc(-c3ccc4c(c3)OCO4)cs1)OCCO2`, “inactive”.
For `CCCN1C=CC(=C2C(=O)c3ccccc3C2=O)C=C1` the value was “inactive”; for `CC(=O)[C@H]1CC[C@H]2[C@@H]3CCC4=CC(=O)CC[C@]4(C)[C@H]3CC[C@]12C`, 87.1%.
For the compound `CCCC1(C(=O)OCC)NC(c2ccc(N(C)C)cc2)C2C(=O)N(c3ccccc3)C(=O)C21` (stereo not given), the inhibition result is “inactive”.
For `CCOC(=O)c1ccccc1NC1c2ccccc2C(=O)N1C1CCN(C(=O)OCC)CC1` (stereo not given) the value was “inactive”; for `CCOC(=O)c1cccc(NC(=O)CSc2nnc(-c3ccoc3C)n2CCOC)c1`, “inactive”; for `Cc1csc(NC(=O)CCCSc2nc3ccccc3s2)n1`, “inactive”.
On to `COC(=O)c1cc(Oc2ccc(C(=O)OC)cc2N)cc(C(=O)OC)c1`, for which the inhibition entry is “inactive”.
For the compound `COc1cc(CNc2ccc(N3CCOCC3)c(C(=O)O)c2)ccc1OCC(N)=O`, the inhibition entry is “inactive”.
For `Cn1c(=O)c2c(nc(SCCCC#N)n2Cc2c(F)cccc2Cl)n(C)c1=O` the value was 72.9% (active).
For `COc1ccc(S(=O)(=O)NCC(=O)N(CC(=O)NCC2CCCO2)c2ccccc2C)cc1` (stereo not given) the value was “inactive”; for `Cc1cnc(C(=O)Nc2ccc(N3CCOCC3)cc2)cn1`, “inactive”.
For `Cc1cc(Cl)ccc1NC(=O)CSc1nnc(Cc2cccs2)n1Cc1ccco1`, the inhibition result was “inactive”.
For `COC(=O)c1cn(C(=O)c2ccc(Br)o2)c2ccccc12` the value was “inactive”; for `CCCCn1cnc2c(c1=O)c1nc3ccccc3nc1n2Cc1ccc2c(c1)OCO2`, “inactive”; for `c1ccc(OCCCn2nnc(-c3cccnc3)n2)cc1`, “inactive”.
Consider `Cn1c(-c2ccc(F)cc2)cnc1SCC(=O)Nc1ccccc1N1CCOCC1`, for which the inhibition entry is “inactive”.
For `CC(C)n1c(=NC(=O)c2ccco2)c(C#N)cc2c(=O)n3ccccc3cc21` the value was 78.9% (active); for `COc1ccc(C(N)=O)cc1N`, “inactive”; for `CC1Cc2ccccc2N1C(=O)CSc1nnc2n1C(C)(C)Cc1ccccc1-2` (stereo not given), “inactive”.
For `O=c1[nH]c(NCc2ccccc2)nc2c1CCCC2` the value was “inactive”; for `Cc1ccc(N2CCN(C(=S)c3ccc(N(C)C)cc3)CC2)cc1`, “inactive”; for `CCOC(=O)Cn1nc(-c2ccc(Cl)cc2)cc1N`, “inactive”.
Regarding `CCOC(=O)c1sc(N)c(C(=O)OCC)c1COC(=O)C1CC(=O)N(Cc2ccco2)C1` (stereo not given), the inhibition result is “inactive”.
For `CCOC(=O)Nc1cc(OCC)c(NC(=O)C2CC2)cc1OCC` the value was “inactive”.
Regarding `CCn1c(CSc2nc(C)cc(C)n2)nnc1SCC(=O)Nc1ccccc1`, the inhibition entry was “inactive”.
The result for `O=C(NCC1CCCO1)c1ccc(C(=O)NCC2CCCO2)cc1` (stereo not given) reads “inactive”.
The result for `COc1ccc2ccccc2c1CN1CCN(C)CC1` reads “inactive”; that for `N#Cc1c2n(c(=O)[nH]c1=O)CCCCC2`, “inactive”.
`O=C(NCCN1CCOCC1)c1ccc2c(c1)N(Cc1ccccc1)C(=O)CS2`: the inhibition result was “inactive”.
The result for `Cc1ccccc1-c1nc2ccccc2c(=O)n1C1CCS(=O)(=O)C1` (stereo not given) reads “inactive”.
With `CCCCN(CCCC)CCn1cnc2c([nH]c3ccc(OC)cc32)c1=O`, the inhibition entry is “inactive”.
For `O=C(Nc1ccccc1N1CCN(C(=O)c2ccc(Cl)cc2)CC1)c1cc2ccccc2o1` the value was “inactive”; for `COc1ccc(Cl)c(NC(=O)NCCN2CCN(c3ccccc3)CC2)c1`, “inactive”.
With `Nc1nc(CN2CCOCC2)cs1`, the inhibition result was “inactive”.
As to `CCCCC(=NCCO)C1=C(O)C(C(=O)OC)C(C)(C)CC1=O` (stereo not given), the inhibition result is “inactive”.
`COC(=O)c1c(N)sc(C(=O)N2CCOCC2)c1C`: the inhibition result was “inactive”.
On to `Cc1ccc(-c2[nH]nc3c2C(c2ccc(OC(=O)N4CCOCC4)cc2)C(C#N)=C(N)O3)cc1` (stereo not given), for which the inhibition result is “inactive”.
For `Cc1cc(C)n(C(=O)C23CC4CC(CC(C4)C2)C3)n1` the value was “inactive”; for `COc1cc2c(C)nc(C)c(C#N)c2cc1OC`, “inactive”.
For `O=C(c1cnn2c(C(F)F)cc(-c3ccccc3)nc12)N1CCN2CCCC2C1` (stereo not given), the inhibition result was “inactive”.
